The list is not random: actives were taken first. Their share in the collection is about 2.4%.
GLP-1R agonist: qHTS of GLP-1 Receptor Agonists; HEK293 GLP-1R CRE-luciferase, luminescence, 4-6 h; cells express a hypersensitive GLP-1R form; Potency, µM (highest dose often 45.6 µM), hits mostly activators; 380,000 compounds, 0.007% hits; AID 624172, 2012
Target sequence (P43220 whole entry, looked up): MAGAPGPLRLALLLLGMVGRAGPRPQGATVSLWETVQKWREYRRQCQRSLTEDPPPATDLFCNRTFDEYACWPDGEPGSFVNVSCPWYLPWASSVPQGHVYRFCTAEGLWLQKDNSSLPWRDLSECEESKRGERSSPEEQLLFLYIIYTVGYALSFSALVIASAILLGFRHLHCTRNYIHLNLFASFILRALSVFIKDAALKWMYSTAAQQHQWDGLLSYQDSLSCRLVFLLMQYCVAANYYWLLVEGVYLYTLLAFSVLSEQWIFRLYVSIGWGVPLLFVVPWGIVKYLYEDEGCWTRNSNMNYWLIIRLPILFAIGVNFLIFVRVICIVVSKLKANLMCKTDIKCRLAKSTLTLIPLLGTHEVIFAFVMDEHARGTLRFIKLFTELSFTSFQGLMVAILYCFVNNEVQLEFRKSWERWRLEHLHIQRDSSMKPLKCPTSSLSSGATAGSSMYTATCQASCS
GLP1R inv ag: qHTS of GLP-1 Receptor Inverse Agonists (Inhibition Mode); Glucagon-like peptide 1 receptor (Homo sapiens), P43220; HEK293 GLP-1R CRE-luciferase, luminescence, 24 h; GLP-1R form is constitutively active; AID 624417, 2012; 410,000 compounds, 1.6% hits; Potency, µM (highest dose often 38.3 µM), most hits filed as inhibitors; further: nearly all actives have a fitted effect of over 55% in size
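Luminescence readout: a drop in cAMP-driven luciferase signal flags inverse agonism at a constitutively active GLP-1R stably expressed in HEK293. Compound exposure lasted 24 hr at 37 deg C, 5% CO2.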
HEK293 tox: qHTS of GLP-1 Receptor Inverse Agonists: Cytotox Screen. HEK293 cAMP-luciferase reporter cells, luminescence, 24 h. Potency, µM (titrated, usually from 38.3 µM), hits mostly inhibitors. 410,000 compounds, 0.13% hits;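 further: loss of luciferase light is scored as toxicity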
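A 23 nL compound transfer followed 12 hours of cell culture at 37 deg C; exposure then lasted 24 hr. Luciferase assay detection reagent was dispensed and plates read for luminescence after a 12 min room-temperature wait.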
PTHR1 ag: qHTS for PTHR1 Agonists: Primary Screen. 410,000 compounds, 0.075% hits. HEK293 GP2 PTHR1 cells, GloSensor cAMP luminescence, 1 h. Potency, µM (top dose mostly 115 µM), usual class: activators. Parathyroid hormone/parathyroid hormone-related peptide receptor (Homo sapiens), Q03431; further: nearly all actives have a fitted effect of over 55% in size
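HEK-293-derived GP2 cells expressing PTHR1 and a GloSensor cAMP reporter, 3,000/well, plated overnight, given luciferin plus IBMX (each 0.5 mM as added) for 1 h at 37 °C, then compound for 1 h at 37 °C. Luminescence was read after 15 min at room temperature.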
TRHR enhancer: qHTS for Small Molecule Agonists and Allosteric Enhancers of Human TRH Receptor: Primary Screen for Enhancers | enhancement, % at 2 µM | TRHR cells, fluo-8 calcium fluorescence, EC20 TRH enhancement | Thyrotropin-releasing hormone receptor (Homo sapiens), P34981 | AID 493056, 2011 | 360,000 compounds, 0.66% hits; in the data active means enhancement above about 30%
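Enhancer read-out: after compound pinning and an initial kinetic agonist-mode read, an EC20 of TRH (10 nM final) was injected and fluo-8 calcium signal (Ex 480/Em 530) followed at 1 s/cycle for 100 cycles in TRHR-expressing cells.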
TRHR agonist: qHTS for Small Molecule Agonists and Allosteric Enhancers of Human TRH Receptor: Primary Screen for Agonists; Thyrotropin-releasing hormone receptor (Homo sapiens), P34981; TRHR cells, calcium flux fluo-8, FDSS agonist mode; activation, % at 2 µM; 360,000 compounds, 0.18% hits; AID 493084, 2011; in the data active means activation above about 30%
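TRHR-expressing cells loaded with fluo-8 calcium dye; 23 nL library compound pin-transferred, kinetic FDSS fluorescence (Ex 480/Em 530) recorded about 180 s for agonist-induced calcium release, before a 10 nM TRH EC20 addition for potentiator mode.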
A number is an active result; - = inactive; ? = inconclusive; . = no result given; ! = not confirmed by another sample; [ ] = remark or other dose. Unless noted, the call rests on the fitted dose curve; in most records, active means well fitted curve in the direction sought with a large enough effect; inconclusive means small, poorly fitted or top-dose-only effect, or another doubt; inactive means no such curve, though single readings can be large; an effect the other way counts as inactive or inconclusive.

SMILES | GLP-1R agonist | GLP1R inv ag | HEK293 tox | PTHR1 ag | TRHR enhancer | TRHR agonist
Cc1ccc(CS(=O)(=O)CCC(=O)NCCCOC(C)C)cc1 | - | - | - | - | - | -
CSc1ccc(NC(=O)NCCCN2CCC(Cc3ccccc3)CC2)cc1 | - | 7.94µM | ? | - | - | -
Cc1ccc(Nc2nnc(SCC(=O)Nc3cccc(S(=O)(=O)N4CCCCC4)c3)s2)cc1 | - | ? | - | - | - | -
CCCCN(C(=O)c1ccc(Cl)cc1)C1CC2CCC(C1)N2C (configuration not stated) | - | ? | - | - | - | -
Cc1ccc(S(=O)(=O)N(C)c2cc(S(=O)(=O)N3CCOCC3)c(C)cc2C)cc1 | - | - | - | - | - | -
O=c1c2ccccc2c(-c2ccccc2)nn1-c1cc(Cl)cc(Cl)c1 | - | - | - | - | - | -
CC(=O)c1ccc(NC(=O)C2(c3ccccc3)CC2(Cl)Cl)cc1 (configuration not stated) | - | ? | - | - | - | -
COc1ccc(CNC(=O)CSc2nc3ccc(N)cc3s2)cc1 | - | - | - | - | - | 42
CN1CCN(S(=O)(=O)c2ccc(N3CCN(S(=O)(=O)/C=C/c4ccccc4)CC3)nc2)CC1 | - | 7.9µM | - | - | - | -
Clc1ccccc1OCc1nnc(-c2ccccc2Br)o1 | - | ? | - | - | - | -
COc1ccc(N2C(=O)/C(=C/c3ccc([N+](=O)[O-])cc3)N=C2C)c(OC)c1 | - | -[7.66 µM] | -[7.66 µM] | - | - | -
O=C(O)c1nnn(-c2cc(C(F)(F)F)cc(C(F)(F)F)c2)c1-c1ccccc1 | - | - | - | - | - | -
Cc1ccc(C)c(NC(=O)CN(C)S(=O)(=O)c2cccc3cccnc23)c1 | - | - | - | - | 32.0! | -
O=C(c1cc2ccccc2o1)N1CCN(C/C=C/c2ccccc2)CC1 | - | 11µM | - | - | - | -
CN(C)c1cccc(C(=O)Nc2nc3ccccc3[nH]2)c1 | - | 3.5µM | - | - | - | -
COCCOC(=O)C1=C(C)NC(=S)NC1c1ccc(OCC(=O)N2CC(C)OC(C)C2)c(OC)c1 (configuration not stated) | - | - | - | - | . | .
O=C(CSc1ccc(-c2ccccc2)nn1)N1CCOCC1 | - | - | - | - | - | -
COc1ccc(-c2cc(C(F)(F)F)n3nc(C(=O)Nc4cccc(Cl)c4C)cc3n2)cc1 | . | - | - | - | 39 | -
Cc1ccc(NC(=O)c2cc(N3C(=O)C=CC3=O)ccc2N2CCOCC2)cc1 | - | - | ? | - | - | -
CC(C)c1ccc(CN2CCN(C(=O)CCl)CC2)cc1 | - | 5.6µM | ? | - | - | -
COc1cccc(/C=C2\SC(=S)N(CCC(=O)NCCc3ccc(O)cc3)C2=O)c1 | - | 4µM | ? | - | - | -
c1ccc(N2CCN(c3nnnn3-c3ccccc3)CC2)cc1 | - | - | - | - | - | -
COc1ccc(/C=C2\Oc3cc(OC(=O)N4CCOCC4)ccc3C2=O)cc1 | - | - | - | - | - | -
COc1cccc(/C=C2\SC(=S)N(CCCC(=O)N3CCCCC3)C2=O)c1 | - | ? | - | - | - | -

Compound activity deposited in PubChem by National Center for Advancing Translational Sciences (NCATS).
